This is one part of a sample in which hits are shown more often than they occur.
RmlCD inh mix – inhibitors of RmlC and RmlD coupled enzymes | RmlC/RmlD coupled enzyme inhibition, 384-well mixture HTS | inhibition, % at 5.5 µM | actives 0.39% (n = 110,000); in the data active = inhibition above about 30%, passing the limit was not always enough; inconclusive = no clear call, values can overlap the other calls
HIV RNase H inh-1 – inhibitors of HIV-1 reverse transcriptase RNase H; P04585; RT-RNase H RNA/DNA duplex cleavage, fluorescence; inhibition, % at 10 µM; actives 1.9% (n = 65,000); in the data active = inhibition above about 50%
HIV RNase H inh-2 – confirmation of HIV-1 reverse transcriptase RNase H inhibitors | shares compounds with HIV RNase H inh-1 | Recombinant RT RNase H, fluorescent RNA/DNA duplex cleavage | inhibition, % at 10 µM | actives 39% (n = 1,000) | AID 651; in the data active = inhibition above about 48%; inconclusive = no clear call, values can overlap the other calls
An asterisk follows results filed as active; ? = inconclusive; nt = no result given.

SMILES	RmlCD inh mix	HIV RNase H inh-1	HIV RNase H inh-2
COC(=O)c1ccc2c(=O)n(Cc3ccco3)c(SCC(=O)Nc3ccccc3Cl)nc2c1	10	86*	67*
O=C(c1ccc2nc(-c3ccco3)c(-c3ccco3)nc2c1)N1CCC2(CC1)OCCO2	nt	75*	33
Cc1ccc(Nc2nc(N)nc(CN3CCN(C(=O)c4ccco4)CC3)n2)cc1Cl	-1	-1	nt
C(=N\n1cnnc1)/c1ccc2ncccc2c1	8	-14	nt
CCOC(=O)c1cc(-c2nnc(SCC(=O)Nc3ccc(F)cc3)o2)c(C)nc1C	-7	70*	2
COC(=O)Cc1c(C)c2ccc(OCc3nn[nH]n3)cc2oc1=O	31	nt	nt
Cc1oc(-c2ccc(Cl)cc2)cc1-c1nn2c(-c3ccoc3C)nnc2s1	14	86*	55*
C[C@@H]1CC[C@@]2(O[C@@H](CCO)C[C@@H](O)[C@@H]2O)O1	-23	nt	nt
O=C1NC(c2ccc(Br)cc2)Nc2sc3c(c21)CCC3 (centres undefined)	38	nt	nt
CCOC(=O)c1nn(-c2ccc(C)c(C)c2)c(=O)c2c(N)scc12	-15	nt	nt
c1ccc(Cn2c(CNc3nc4ccccc4n3CCN3CCOCC3)nc3ccccc32)cc1	-9	-4	nt
C=CCn1c(SCC(=O)c2ccc(O)c(O)c2)nnc1-c1ccccc1OC	3	85*	62*
COc1ccc2ccccc2c1C1CC(=O)N2CN(C)CSC2=C1C#N (centres undefined)	7	68*	11
Cc1cc(C)n(CCCNCC(O)c2ccccc2)n1 (centres undefined)	10	1	nt
COc1ccc2[nH]c(=O)c(CN(C3CCCCC3)C(c3nnnn3Cc3ccco3)C(C)C)cc2c1 (centres undefined)	nt	51*	55*
N#CC1=C(N)SC(N)=C(C#N)C1CCC1CCCCC1	-1	80*	?
C=CCC1CCCC(=O)N2CC[C@H](O)C12 (some centres undefined)	-30	nt	nt
Cc1ccc(NC(=O)c2cc(NC(=O)c3ccco3)ccc2N2CCCCC2)cc1	-44	58*	31
COc1ccc(C2CC(c3ccccc3)=NN2c2ccc(/C=N/NC(=O)c3ccncc3)cc2)cc1 (centres undefined)	8	nt	nt
O=C(Nc1ccc(N2CCCCC2)cc1)c1ccccc1	-9	12	nt
COc1cc(-c2nn3c(COc4ccccc4)nnc3s2)cc(OC)c1OC	-22	71*	29
CCOC(=O)C1CCCN(c2c(NCCN3CCCCC3C)c(=O)c2=O)C1 (centres undefined)	17	nt	nt
S=C(N=Nc1ccccc1)NNc1ccccc1	0	69*	32
COc1cc(OC)c(C2CC(=O)N3CN(c4ccc(C)cc4)CSC3=C2C#N)cc1OC (centres undefined)	nt	30	nt
CCOC(=O)c1sc(-c2ccccc2)cc1N	-59	-8	nt
SMILES	RmlCD inh mix	HIV RNase H inh-1	HIV RNase H inh-2
CCCCCCNC(=O)c1c(N)n(/N=C/c2ccco2)c2nc3ccccc3nc12	nt	71*	88*
CCn1c(=O)cc(SCC(=O)N2CCN(c3ccccc3OC)CC2)c2ccccc21	-10	71*	9
CC(C)C[C@H]1COCCS(=O)(=O)N1Cc1cccc(F)c1	12	nt	nt
O=C(NCc1ccco1)c1cc2cc3ccc(Cl)cc3nc2o1	11	66*	58*
Cc1ccc(-c2nn3c(C)nnc3s2)cc1NC(=O)c1ccc(-c2cccc(Cl)c2)o1	-5	34	nt
COc1ccc(NC(=O)c2nc[nH]c2C(=O)Nc2ccccc2C)cc1	-1	-76	nt
CCO[C@@H]1OC(C(=O)O)=C[C@H](C2CC2)[C@H]1CCCO	-18	nt	nt
O=S(=O)(NC12CC3CC(CC(C3)C1)C2)c1ccc(F)cc1	-3	nt	nt
Cc1ccc(-c2nnc(SCC(=O)Nc3ccc(S(=O)(=O)N4CCCCCC4)cc3)o2)cc1	11	65*	?
COc1cccc(C2=CC(=O)CC(C)(C)C2)n1	-13	nt	nt
CC(C)CC(=O)Nc1nc(=S)ss1	2	nt	nt
CN1CCN(C(=O)C2=C[C@@H](C3CCCCC3)C[C@@H](OCCCCO)O2)CC1	5	nt	nt
CCOc1ccccc1Oc1c(C)oc2cc(OC(=O)c3ccco3)ccc2c1=O	23	nt	nt
CCC1CCCCN1S(=O)(=O)c1ccc(C(=O)Nc2nnc(-c3cccs3)o2)cc1 (centres undefined)	nt	32	nt
Cc1cc2nn(-c3cccc4ccccc34)nc2cc1N	-33	67*	22
COC(=O)c1ccc2c(c1)N(Cc1nc(-c3cccc(C)c3)oc1C)C(=O)C1CCCN21 (centres undefined)	4	71*	67*
NC(CO)C(=O)NNCc1ccc(O)c(O)c1O (centres undefined)	-8	30	32
C=CCn1c(SCC(N)=O)nnc1-c1ccccc1O	-70	-1	nt
CC(C)C[C@H]1C(=O)N2CCCC2[C@]2(O)O[C@](NC(=O)[C@@H]3C=C4c5cccc6[nH]cc(c56)CC4N(C)C3)(C(C)C)C(=O)N12 (some centres undefined)	-3	nt	nt
O=C1C=Cc2ccccc2C1=O	-34	95*	67*
CC(C(=O)Nc1ccccn1)N1C(=O)C2C3C=CC(C3)C2C1=O (centres undefined)	1	74*	18
O=C(Cn1c(=O)n(CCCC(=O)NC2CCCC2)c(=O)c2ccccc21)NCCC1=CCCCC1	-8	20	nt
CC1=C2C(CCS2(=O)=O)CC2(C1)C(=O)OC(C)(C)OC2=O (centres undefined)	9	-2	nt
Cc1nc2cc(C(=O)N3CCC4(CC3)OCCO4)ccc2n1-c1cccc(F)c1	-9	-15	nt
CSc1ccc(C2C(C#N)=C(N)Oc3c2ccc(=O)c2c(C)oc(C)c32)cc1 (centres undefined)	3	61*	67*
SMILES	RmlCD inh mix	HIV RNase H inh-1	HIV RNase H inh-2
O=S(=O)(c1ccc(NCCc2c[nH]c3ccccc23)nc1)N1CCOCC1	10	-33	nt
O=C(O)c1ccc2c(c1)C(=O)N(C(Cc1ccccc1)C(=O)O)C2=O (centres undefined)	8	-7	nt
CCN(CC)c1ccc(C(=S)N2CCN(c3ccccc3)CC2)cc1	4	73*	26
Cc1onc(-c2ccccc2Cl)c1C(=O)NCc1ccc(S(N)(=O)=O)cc1	-33	-5	nt
O=C(Nc1nnc(-c2ccc3c(c2)OCCO3)o1)c1ccc(Cc2ccccc2)cc1	33	59*	10
Cc1cc2cc(CN(Cc3ccc4c(c3)OCO4)C(=O)c3ccco3)c(=O)[nH]c2cc1C	12	6	nt
CC(=O)O[C@H]1C[C@@]2(C)[C@@H](C[C@@H](O)[C@H]3[C@@]4(C)CC[C@@H](O)[C@@H](C)C4CC[C@@]32C)/C1=C(\CCC=C(C)C)C(=O)O (some centres undefined)	6	nt	nt
COc1ccccc1NC(=O)c1sc2ncn(Cc3ccc(C)cc3)c(=O)c2c1C	36	nt	nt
Cc1cccc(-c2nsc(SCC(=O)Nc3cc(C)on3)n2)c1	-7	70*	48
Cc1cc(-c2nc3c4c5c(sc4[nH]c(=O)n3n2)CCC5)c(C)o1	-7	81*	?
S=C(Nc1ccc(Cl)cc1)N1CCOCC1	-13	nt	nt
N#CC1=C2SCN(c3ccccc3)CN2C(=O)CC1c1c(Cl)cccc1Cl (centres undefined)	-10	38	nt
Cc1ccc(NC(=O)c2ccc3c(c2)N(CC(=O)N2CCCCC2)C(=O)C(C)(C)O3)cc1	-14	-11	nt
COc1ccccc1Cn1c2nc3ccccc3nc2c2c(=O)n(CC(C)C)cnc21	nt	-5	nt
COc1ccc([C@H]2/C=C\CN(Cc3ccc(N(C)C)cc3)[C@@H](C)C(=O)N2Cc2ccc(F)cc2)cc1	0	nt	nt
COc1ccc(-c2cc3c(=O)n(CC(=O)NC4CCN(Cc5ccccc5)CC4)ncn3n2)cc1	nt	64*	nt
CCOC(=O)c1sc(N)nc1-c1ccccc1	-11	71*	38
CCOc1cccc(Nc2cc3n(c(=O)n2)CCc2cc(OC)c(OC)cc2-3)c1	10	nt	nt
COc1ccc(OCc2nnc(SCC(=O)N3CCCc4ccccc43)n2-c2ccc(C)cc2)cc1	-16	nt	nt
C/C(N)=C(/C#N)C(=O)CSc1nnc(Nc2cccc(C)c2C)s1	-7	0	nt

Source: PubChem BioAssay
